An excerpt weighted towards active compounds, which were near 3.6% of everything screened.
LGR2 antag – inhibitors of bursicon-induced LGR2 CRE-luciferase signal, primary screen, cell-based, HEK293, CRE-luciferase reporter, bursicon stimulation; bursicon-stimulated, 4 h; Drosophila bursicon receptor LGR2 (rickets); inhibition, % at 9.99 µM; 0.35% of 380,000 active;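 active means drop in luminescence signal, shown as inhibition above about 50% in the replicate tests, limit read from the data, passing the limit was not always enough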;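 further: agonist challenge used bursicon conditioned medium at about half maximal strength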
HSP90 refold inh – HSP90 inhibitors, primary screen, cell lysate, luminescence. 0.91% of 290,000 active. Rabbit reticulocyte lysate, luciferase refolding luminescence, 3 h. inhibition, % at 5.6 µM;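 active means inhibition above the screen-wide mean plus 3 SD, computed separately per campaign, cut at about 16% in these data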;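 further: 0% = DMSO wells and 100% = 60 µM geldanamycin wells; inhibitors lower the luminescence because luciferase stays unfolded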
KKLEB tox – cytotoxicity in KKLEB CF airway cells, primary screen, cytotoxicity control for CF NF-kB inhibitor project, cell-based, uHTS, fluorescence assay plates. 0.36% of 360,000 active. KKLEB CF airway cells viability, ATPlite luminescence, overnight; active compounds read low; cells stimulated with P. aeruginosa culture filtrate. activity change (cytotoxicity), % at 5 µM. AID 602141, 2011;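 active means corrected activity change at or below -50% at 5 µM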
Peg3 promoter – Peg3 promoter-driven luciferase inhibitors, primary screen, cell-based, HeLa, luciferase luminescence. 1.7% of 360,000 active. inhibition, % at 20 µM. AID 588405, 2011. HeLa PEG-Prom luciferase reporter, overnight;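 active means inhibition of at least 50% at 20 µM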
CF NFkB inh – inhibitors of PAF-induced NF-kB signaling, primary screen, cell-based, GFP fluorescence, uHTS. KKLEB NF-kB-GFP reporter, GFP fluorescence overnight. inhibition, % at 5 µM. 0.86% of 360,000 active;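 active means at least 50% inhibition at 5 µM, scaled per plate between neutral and stimulator controls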;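 further: PAF is a Pseudomonas aeruginosa culture filtrate used as stimulus; plate controls were PAF-stimulated DMSO wells for no effect and unstimulated DMSO wells for full effect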
Mdm2-MdmX inh – inhibitors of human Mdm2-MdmX association, primary screen, cell-based, luminescence, split luciferase, SaOS-2, uHTS; inhibition, % at 8 µM; 3% of 330,000 active; SaOS-2 split-luciferase Mdm2/MdmX complementation;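 active means inhibition of at least 50% at 8 µM in the primary screen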
Target sequence (O15151 whole entry, looked up): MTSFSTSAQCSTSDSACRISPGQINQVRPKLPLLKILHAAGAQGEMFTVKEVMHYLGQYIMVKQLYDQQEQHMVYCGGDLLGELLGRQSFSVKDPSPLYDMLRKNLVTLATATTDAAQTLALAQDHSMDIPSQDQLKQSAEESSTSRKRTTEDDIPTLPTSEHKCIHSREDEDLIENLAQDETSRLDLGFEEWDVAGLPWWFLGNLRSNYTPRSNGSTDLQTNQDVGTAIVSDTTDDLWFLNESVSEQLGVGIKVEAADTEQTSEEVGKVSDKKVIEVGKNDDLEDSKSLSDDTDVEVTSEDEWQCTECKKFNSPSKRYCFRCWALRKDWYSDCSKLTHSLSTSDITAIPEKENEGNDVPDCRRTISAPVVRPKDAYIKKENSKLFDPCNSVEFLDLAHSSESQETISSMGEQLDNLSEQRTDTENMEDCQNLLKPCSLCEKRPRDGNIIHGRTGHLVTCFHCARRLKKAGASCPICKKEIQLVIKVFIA
Target sequence (Q00987 whole entry, looked up): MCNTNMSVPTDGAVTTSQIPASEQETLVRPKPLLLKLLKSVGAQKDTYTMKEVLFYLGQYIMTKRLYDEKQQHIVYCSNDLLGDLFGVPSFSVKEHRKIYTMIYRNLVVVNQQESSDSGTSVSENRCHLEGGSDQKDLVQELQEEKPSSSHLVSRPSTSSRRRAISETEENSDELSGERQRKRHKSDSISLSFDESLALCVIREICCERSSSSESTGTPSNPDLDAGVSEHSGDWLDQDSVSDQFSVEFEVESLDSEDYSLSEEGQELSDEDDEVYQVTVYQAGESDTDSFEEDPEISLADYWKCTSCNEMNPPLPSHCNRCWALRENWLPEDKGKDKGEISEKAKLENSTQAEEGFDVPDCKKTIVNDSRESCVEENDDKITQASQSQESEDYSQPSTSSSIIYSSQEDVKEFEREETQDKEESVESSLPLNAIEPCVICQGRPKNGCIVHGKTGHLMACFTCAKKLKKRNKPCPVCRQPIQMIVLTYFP
Mdm2-MdmX conf – Mdm2-MdmX complex disruptors, retested hits, confirmation, luminescence, single concentration; shares compounds with Mdm2-MdmX inh; Mdm2-MdmX binding, luminescent assay; 55% of 10,000 active; inhibition, % at 8 µM; AID 489028, 2010; in the data active means inhibition above about 40%
Full FLuc ctr – full-length luciferase signal inhibition, confirmation, counter-screen for Mdm2/MdmX interaction inhibitor project, cell-based, single concentration, SaOS-2. shares compounds with Mdm2-MdmX inh. SaOS-2 full-length luciferase counterscreen, luminescence. inhibition, % at 8 µM. 77% of 6,200 active. AID 504607, 2011;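 active means mean inhibition at 8 µM reaching about 37%, which flags the compound as non-specific, limit read from the data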;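 further: p53-null SaOS-2 cells with luciferase driven by a doxycycline-inducible promoter; compound on cells about two nights before reading with doxycycline added after day one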
* marks the source's active call; other numbers are inactive results; / = not tested or not shown.

SMILES | LGR2 antag | HSP90 refold inh | KKLEB tox | Peg3 promoter | CF NFkB inh | Mdm2-MdmX inh | Mdm2-MdmX conf | others
COc1ccc2nc(N/C(N)=N/C(=S)Nc3ccc(C)c(C)c3)nc(C)c2c1 | / | -1 | / | / | / | 56* | 53* | Full FLuc ctr=56*
COCc1cc(=O)[nH]c(Nc2nc3ccc(C)cc3o2)n1 | / | -1 | 6 | -74 | -18 | 78* | 8
Cc1ccccc1N=Nc1ccc(O)c2ncccc12 | / | -1 | 10 | 22 | -9 | / | /
O=C(N/N=C/c1c(O)ccc2ccccc12)c1cccnc1 | 0 | -6 | 0 | 52* | 4 | 70* | 74* | Full FLuc ctr=30
CCCN(C)C[C@@H]1OCCCC[C@@H](C)Oc2ccc(NC(=O)C3CCCCC3)cc2C(=O)N([C@H](C)CO)C[C@@H]1C | -2 | / | / | / | / | / | /
Cc1ccc(NS(=O)(=O)c2cc(-c3n[nH]c(=O)c4ccccc34)ccc2C)cc1 | -16 | 2 | -21 | 62* | 18 | 64* | 66* | Full FLuc ctr=50*
CCC(C)(C)C(=O)O[C@H]1C[C@@H](C)C=C2C=C[C@H](C)[C@H](CC[C@@H]3C[C@@H](O)CC(=O)O3)[C@H]21 | 9 | -4 | 19 | 43 | 19 | 55* | 22
C[C@@H]1CN([C@H](C)CO)S(=O)(=O)c2ccc(C3=CCCC3)cc2O[C@@H]1CN(C)S(C)(=O)=O | 6 | / | / | / | / | / | /
CCN1CCN(c2cc(C(C)(C)C)nc3c(-c4ccccc4)c(C)nn23)CC1 | / | 5 | -1 | 51* | -7 | 54* | 53* | Full FLuc ctr=67*
COCC#Cc1cnc2c(c1)C(=O)N([C@H](C)CO)C[C@H](C)[C@@H](CN(C)C(=O)C1CCCCC1)O2 | 14 | / | / | / | / | / | /
O=C(CC1CC1)Nc1ccc2c(c1)[C@@H]1C[C@H](CC(=O)NC3CCCC3)O[C@H](CO)[C@@H]1O2 | -23 | / | / | / | / | / | /
Cc1noc(C)c1S(=O)(=O)Nc1ccc2c(c1)C(=O)N([C@H](C)CO)C[C@@H](C)[C@@H](CN(C)S(=O)(=O)c1cn(C)cn1)OCCCC[C@H](C)O2 | -9 | / | / | / | / | / | /
CCOc1ccccc1/C=N/NC(=O)c1nnn(-c2nonc2N)c1CN1CCC(C)CC1 | 8 | 5 | 11 | 44 | -14 | -28 | /
CC(=O)c1ccc(N2CCN(C(=O)c3cc(-c4ccncc4)nc4ccc(Br)cc34)CC2)cc1 | -5 | -2 | 13 | 34 | -38 | 58* | 37 | Full FLuc ctr=105*
C[C@H](CO)N1C[C@H](C)[C@@H](CN(C)CC2CC2)Oc2cc(C#CC3(O)CCCC3)ccc2S1(=O)=O | -11 | / | / | / | / | / | /
O=C(c1ccncc1)N1CC(=O)N2[C@H](C1)[C@@H](c1ccc(-c3ccccc3F)cc1)[C@@H]2CO | -3 | / | / | / | / | / | /
Cc1cc(N/N=C/c2ccc(O)cc2)c2cccc(C)c2n1 | -3 | -5 | 8 | 110* | -152 | 66* | 4
COc1cc(CN2[C@@H]3CNC[C@H]2C3c2ccc(-c3ccccc3C)cc2)cc(OC)c1 (stereo partly specified) | 1 | / | / | / | / | / | /
CS(=O)(=O)c1nc(-c2cccs2)cc(C(F)(F)F)n1 | / | 5 | / | / | / | 100* | 99* | Full FLuc ctr=1
CN1C(=O)c2cc(NC(=O)Nc3ccccc3Cl)ccc2OC[C@@H]2O[C@@H](CC(=O)O)CC[C@H]21 | -9 | / | / | / | / | / | /
Cc1ccc(C)c(Cn2nnc3c(=O)[nH]c(C(=O)NCc4ccco4)nc32)c1 | -14 | 2 | -13 | -1 | 23 | -1 | /
Oc1[nH]c(N=C2N=c3ccccc3=N2)c2ccccc12 | -45 | 7 | -10 | -144 | -15 | / | /
COc1ccc(-c2oc3ccc(N4CCOCC4)cc3c2C#CC2(O)CCCCC2)cc1 | -42 | / | -19 | -1 | 30 | 73* | 59* | Full FLuc ctr=54*
CCNc1cc(N2CCCC2)ccc1[N+](=O)[O-] | -1 | 4 | -2 | 8 | 4 | 51* | 9
COc1ccc(S(=O)(=O)Nc2ccc3c(c2)C(=O)N([C@H](C)CO)C[C@@H](C)[C@H](CN(C)C(=O)NC2CCCCC2)OCCCC[C@@H](C)O3)cc1 | -1 | / | / | / | / | / | /
SMILES | LGR2 antag | HSP90 refold inh | KKLEB tox | Peg3 promoter | CF NFkB inh | Mdm2-MdmX inh | Mdm2-MdmX conf | others
O=C(CC(F)(F)F)N1C[C@H]2[C@@H](c3ccccc31)[C@@H](CO)N2C(=O)c1ccncc1 | -7 | / | / | / | / | / | /
O=C(C[C@@H]1C=C[C@@H](NC(=O)CN2CCOCC2)[C@H](CO)O1)NCc1cccc(F)c1 | -3 | / | / | / | / | / | /
Cc1nnc(N2C(=O)c3cccc4c([N+](=O)[O-])ccc(c34)C2=O)s1 | -12 | 2 | 8 | 24 | -12 | 61* | 37
COC(=O)c1ccc(Sc2nnnn2-c2ccccc2)c([N+](=O)[O-])c1 | / | 0 | -9 | 36 | 44 | 68* | 49* | Full FLuc ctr=23
COc1ccc(CCn2c(=N)c(C(=O)NC3CCCC3)cc3c(=O)n4ccccc4nc32)cc1OC | 3 | -4 | -20 | 16 | 18 | 39 | /
CO[C@@H](C(=O)N(C)C[C@H]1OCc2ccccc2-c2c(n(C)c3ccccc23)C(=O)N([C@@H](C)CO)C[C@@H]1C)c1ccccc1 | -4 | / | / | / | / | / | /
CN(C)S(=O)(=O)c1ccc(N2CCCC2)c(C(=O)Nc2nc(-c3cc(F)ccc3F)cs2)c1 | -1 | 1 | -47 | 28 | 45 | 55* | 47* | Full FLuc ctr=48*
Cc1ccc(-c2nn3c(C)nnc3c3ccccc23)cc1S(=O)(=O)NC(C)c1ccccc1 (stereo unspecified) | / | -1 | -63* | 19 | -86 | 62* | 30
Cc1ccccc1NC(=S)N/N=C1\CC(C)(C)Oc2ccc(O)cc21 | -3 | -2 | 13 | 14 | -12 | 51* | 6
C[C@H](CO)N1C[C@H](C)[C@H](CN(C)C(=O)c2ccccc2)OCCCC[C@H](C)Oc2ccc(NC(=O)Nc3ccc(C(F)(F)F)cc3)cc2C1=O | 41 | / | / | / | / | / | /
CC(CC(=O)c1cccs1)CC(=O)c1cccs1 | -41 | -5 | -10 | -122 | 2 | -61 | /
COc1ccc(-c2c[n+]3c(n2-c2ccc(C)cc2)CCCCC3)cc1 | / | 2 | 1 | 7 | 2 | 62* | 40* | Full FLuc ctr=49*
CNC(=O)c1c(O)c2cccc3c2n(c1=O)CC3 | / | 3 | 4 | 23 | -56 | 75* | 54* | Full FLuc ctr=16
Cc1sc(NC(=O)Cn2[nH]c(=O)c3ccccc3c2=O)nc1-c1ccccc1 | 11 | 5 | -2 | 63* | 16 | 56* | 8
CCC(=O)N1[C@H](C(=O)NCCCN(C)C)[C@@H](CO)[C@@H]2Cn3c(ccc(-c4ccccc4F)c3=O)[C@@H]21 | -9 | / | / | / | / | / | /
O=C1Nc2cccnc2N(C(=O)CCl)c2ccccc21 | -1 | -1 | -1 | 63* | 6 | 68* | 50* | Full FLuc ctr=31
O=[N+]([O-])c1ccccc1-c1ccc(/C=N/n2cnnc2)o1 | / | -2 | 10 | 15 | -55 | -10 | /

Screening data as filed in PubChem BioAssay.
